Assay [1] has as its target T1, GST-Nv-NF-kB (Ser allele) (Nematostella vectensis, UniProt A7UNT2 2-411).
T1 sequence: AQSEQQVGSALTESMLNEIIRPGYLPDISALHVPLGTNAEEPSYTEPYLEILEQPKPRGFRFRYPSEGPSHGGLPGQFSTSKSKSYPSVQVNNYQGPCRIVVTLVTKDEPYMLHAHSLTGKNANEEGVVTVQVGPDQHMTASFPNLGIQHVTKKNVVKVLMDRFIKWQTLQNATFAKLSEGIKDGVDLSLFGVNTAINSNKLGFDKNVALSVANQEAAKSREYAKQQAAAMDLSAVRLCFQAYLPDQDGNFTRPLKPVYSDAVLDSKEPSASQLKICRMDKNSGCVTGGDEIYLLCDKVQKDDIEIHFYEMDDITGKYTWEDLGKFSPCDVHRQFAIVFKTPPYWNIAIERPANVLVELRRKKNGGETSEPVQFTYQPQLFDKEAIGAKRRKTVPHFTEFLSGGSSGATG
Nature of the assay: protein-binding microarray (PBM); PBM: ~300 nM protein, 6 mM HEPES pH 7.8, 80 mM KCl, 0.5 mM EDTA, 0.5 mM EGTA, 6% glycerol, 35 ng/ul poly-dIdC, 1% milk, 1 h, room temperature; Ap Aiptasia and Nv Nematostella (sea anemones) / Co Capsaspora / Aq Amphimedon (sponge) / Dm Drosophila / Hu human; RHD is the Rel homology domain; high values mean tight binding. As to conditions: dsDNA, one strand shown.

The next assay addresses GST-Hu-p50 (Homo sapiens, UniProt P19838 7-356). Described as above. The conditions noted are these: dsDNA, one strand shown.

Chain of GST-Hu-p50 (P19838 7-356): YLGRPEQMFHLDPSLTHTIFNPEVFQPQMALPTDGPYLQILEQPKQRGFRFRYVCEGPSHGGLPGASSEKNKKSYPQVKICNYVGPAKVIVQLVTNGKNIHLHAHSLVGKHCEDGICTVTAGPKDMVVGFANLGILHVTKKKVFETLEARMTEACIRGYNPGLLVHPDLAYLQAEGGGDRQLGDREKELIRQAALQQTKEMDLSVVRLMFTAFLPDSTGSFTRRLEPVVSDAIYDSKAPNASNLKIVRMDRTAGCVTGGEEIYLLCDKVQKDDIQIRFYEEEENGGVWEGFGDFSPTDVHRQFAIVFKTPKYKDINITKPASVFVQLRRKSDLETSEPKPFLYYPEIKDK

With “CCGATTAACATCACCGGAATTCCTGATGTTAATCGGGTCTTGATTCGCTTGACGCTGCTG”, the binding signal in assay [1] came to 1.56 z-score; with GST-Hu-p50, 2.71 z-score.
For “CCGATTAACATCAGTCCCTAAGCTGATGTTAATCGGGTCTTGATTCGCTTGACGCTGCTG” the same measures were 1.05 z-score and 2.51 z-score.
The like results for “CCGATTAACATCACCGCCCCCCCTGATGTTAATCGGGTCTTGATTCGCTTGACGCTGCTG” were, in that order, 4.44 z-score and 4.53 z-score.
The like results for “CCGATTAACATCAGGGGATCCCATGATGTTAATCGGGTCTTGATTCGCTTGACGCTGCTG” were, in that order, 6.24 z-score and 4.5 z-score.
For “CCGATTAACATCAGGGACTCACCTGATGTTAATCGGGTCTTGATTCGCTTGACGCTGCTG”, the binding signal in assay [1] amounted to 2.72 z-score; in the assay with GST-Hu-p50, 3 z-score.
For “CCGATTAACATCAGGGAATTCACTGATGTTAATCGGGTCTTGATTCGCTTGACGCTGCTG” the same measures were 4.73 z-score and 4.11 z-score.
The like results for “CCGATTAACATCAGGATCTTCCCTGATGTTAATCGGGTCTTGATTCGCTTGACGCTGCTG” were, in that order, 1.87 z-score and 1.9 z-score.
As for “CCGATTAACATCAATATTTACCCTGATGTTAATCGGGTCTTGATTCGCTTGACGCTGCTG”, the binding signal came out at 5.12 z-score in assay [1] and 3.16 z-score with GST-Hu-p50.
For “CCGATTAACATCACTACTTTCCCTGATGTTAATCGGGTCTTGATTCGCTTGACGCTGCTG” the same measures were 5.24 z-score and 3.06 z-score.
Turning to “CCGATTAACATCAGGAATTCCCATGATGTTAATCGGGTCTTGATTCGCTTGACGCTGCTG”, the binding signal is 5.66 z-score in assay [1] and 4.39 z-score with GST-Hu-p50.
For “CCGATTAACATCACGGAATACCCTGATGTTAATCGGGTCTTGATTCGCTTGACGCTGCTG” the same measures were 3.97 z-score and 3.41 z-score.
In the case of “CCGATTAACATCACAGGGAAAAATGATGTTAATCGGGTCTTGATTCGCTTGACGCTGCTG”, the binding signal in assay [1] was 5.18 z-score; with GST-Hu-p50, 3.13 z-score.
For “CCGATTAACATCAAATTGCCCCCTGATGTTAATCGGGTCTTGATTCGCTTGACGCTGCTG” the same measures were 4.54 z-score and 4.59 z-score.
Turning to “CCGATTAACATCAAGGGAAACCCTGATGTTAATCGGGTCTTGATTCGCTTGACGCTGCTG”, the binding signal in assay [1] stood at 4.43 z-score; with GST-Hu-p50 it was 2.93 z-score.
The like results for “CCGATTAACATCAGGACGTTCCCTGATGTTAATCGGGTCTTGATTCGCTTGACGCTGCTG” were, in that order, 1.14 z-score and 1.71 z-score.
Regarding “CCGATTAACATCAGGGAAAAAACTGATGTTAATCGGGTCTTGATTCGCTTGACGCTGCTG”, the binding signal stood at 6.38 z-score in assay [1] and 4.02 z-score with GST-Hu-p50.
The like results for “CCGATTAACATCAGGAACCTCCCTGATGTTAATCGGGTCTTGATTCGCTTGACGCTGCTG” were, in that order, 1.05 z-score and 1.22 z-score.
For the sequence “CCGATTAACATCAAAAATCCCATTGATGTTAATCGGGTCTTGATTCGCTTGACGCTGCTG”, the values for the binding signal (in assay [1]; in the assay with GST-Hu-p50) were 1.88 z-score and 3.48 z-score, respectively.
The like results for “CCGATTAACATCAAATCACCCCCTGATGTTAATCGGGTCTTGATTCGCTTGACGCTGCTG” were, in that order, 5.42 z-score and 4.62 z-score.
The like results for “CCGATTAACATCAGGGGCAACCCTGATGTTAATCGGGTCTTGATTCGCTTGACGCTGCTG” were, in that order, 1.9 z-score and 3.13 z-score.
For “CCGATTAACATCAAGTACCCCCATGATGTTAATCGGGTCTTGATTCGCTTGACGCTGCTG”, the binding signal in assay [1] is 3.01 z-score; with GST-Hu-p50, 2.36 z-score.
For the sequence “CCGATTAACATCACGTAAATCCCTGATGTTAATCGGGTCTTGATTCGCTTGACGCTGCTG”, the binding signal in assay [1] was 2.27 z-score; with GST-Hu-p50, 2.23 z-score.
The like results for “CCGATTAACATCATTTATCCCGGTGATGTTAATCGGGTCTTGATTCGCTTGACGCTGCTG” were, in that order, 1.28 z-score and 1.33 z-score.
For “CCGATTAACATCAAAATCTTCCCTGATGTTAATCGGGTCTTGATTCGCTTGACGCTGCTG” the same measures were 6.32 z-score and 3.8 z-score.
The like results for “CCGATTAACATCAATTTCCCATATGATGTTAATCGGGTCTTGATTCGCTTGACGCTGCTG” were, in that order, 3.63 z-score and 3.09 z-score.
Turning to “CCGATTAACATCAAGGGGGGTGGTGATGTTAATCGGGTCTTGATTCGCTTGACGCTGCTG”, the results for the binding signal (in assay [1]; with GST-Hu-p50) were 4.43 z-score and 4.27 z-score, respectively.
The like results for “CCGATTAACATCAGGGAACTCCATGATGTTAATCGGGTCTTGATTCGCTTGACGCTGCTG” were, in that order, 1.24 z-score and 1.7 z-score.
For “CCGATTAACATCACAACACCCCCTGATGTTAATCGGGTCTTGATTCGCTTGACGCTGCTG” the same measures were 5.01 z-score and 4.62 z-score.
On to “CCGATTAACATCATCTGGGAAAATGATGTTAATCGGGTCTTGATTCGCTTGACGCTGCTG”, for which the binding signal amounted to 4.03 z-score in assay [1] and 1.96 z-score with GST-Hu-p50.
For “CCGATTAACATCAGGGATCCCCATGATGTTAATCGGGTCTTGATTCGCTTGACGCTGCTG” the same measures were 5.06 z-score and 4.35 z-score.
The like results for “CCGATTAACATCAGGGAATTAGATGATGTTAATCGGGTCTTGATTCGCTTGACGCTGCTG” were, in that order, 3.54 z-score and 2 z-score.
Regarding “CCGATTAACATCAGGGAAATAACTGATGTTAATCGGGTCTTGATTCGCTTGACGCTGCTG”, the binding signal in assay [1] is 4.37 z-score; with GST-Hu-p50, 3.76 z-score.
The like results for “CCGATTAACATCACAAATTCCCATGATGTTAATCGGGTCTTGATTCGCTTGACGCTGCTG” were, in that order, 4.59 z-score and 3.86 z-score.
For “CCGATTAACATCACGGGAGTTCCTGATGTTAATCGGGTCTTGATTCGCTTGACGCTGCTG” the same measures were 1.6 z-score and 2.24 z-score.
For “CCGATTAACATCAGGGAATGACCTGATGTTAATCGGGTCTTGATTCGCTTGACGCTGCTG” the same measures were 1.65 z-score and 2.08 z-score.
Take “CCGATTAACATCACCCAGTTCCCTGATGTTAATCGGGTCTTGATTCGCTTGACGCTGCTG”: the values for the binding signal (in assay [1]; with GST-Hu-p50) were 1.2 z-score and 1.24 z-score, respectively.
The like results for “CCGATTAACATCAGGAATCCCTATGATGTTAATCGGGTCTTGATTCGCTTGACGCTGCTG” were, in that order, 1.72 z-score and 1.89 z-score.

The values above are taken from PMC5700166.
